PubChem BioAssay
Active and inactive are the calls of the source. Unless noted, the rule behind the calls is not given here.

Experiments:
[1] = circadian clock period modulators, cell-based, LOPAC library, luminescence reporter (AID 2774); settings: circadian reporter cells, at 7 µM, actives lie on both sides;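 note: values are relative to mean of DMSO wells on each plate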
[2] = system: Hepatitis C virus NS3 helicase; experiment: HCV NS3 helicase inhibitors, primary screen, biochemical, fluorescence polarization, LOPAC1280 library (AID 687035; in the data active = inhibition above about 37%); settings: Purified HCV NS3 helicase, Cy5-dT15 ssDNA binding fluorescence polarization; stronger effect = higher value; concentration not given here
[3] = Cy5 fluorescence quenching or enhancement artefacts, artefact control for HCV NS3 helicase inhibitor project, biochemical, LOPAC1280 (AID 687037); settings: Cy5-DNA-NS3h complex fluorescence interference counterscreen
[4] = system: Aerobactin synthetase IucA (Klebsiella pneumoniae, hypervirulent); experiment: IucA enzyme inhibition, biochemical, LOPAC library, absorbance readout (AID 1346212); settings: IucA enzyme assay, absorbance (OD) readout; stronger effect = lower value;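 tested at 8 µM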;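 note: 100% = no compound wells and 0% = no enzyme wells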
[5] = sensitizers of A549 cells to miR-34 induction, primary screen, imaging, A549 dox-inducible miR-34, nuclei and caspase counts (AID 1347080;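 active = compounds whose cell count with miR-34 switched on is under 0.7 times the count with it off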); settings: A549 miR-34 inducible, Hoechst nuclei count, 48 h
[6] = phospholipid biosynthesis inhibitors in animal cells, primary screen, cell-based, LOPAC library, screen 4 (AID 1347384); settings: phospholipid biosynthesis inhibition screen, at 10 µM
[7] = viability rescue of complex I mutant cybrids, primary screen, cell-based, galactose medium, ATP luminescence (AID 1645843;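 active = z-score of at least 1.8 in each of two replicates, scored against plate mean and spread of sample wells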;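 note: positive z means more ATP and so rescue of galactose-driven cybrid death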); settings: complex I mutant cybrid cells, 72 h, stronger effect = higher value
[8] = measured here: relative caspase fold change +Dox/-Dox
[9] = measured here: total cells with miR-34 induction, stronger effect = lower value
[10] = measured here: total cells without miR-34 induction

NNC(N)=O
period change [1]: -0.03 h (inactive)
inhibition [2]: -3% (inactive)
fluorescence ratio (interference) [3]: 1 (inactive)
remaining activity [4]: 102% (inactive)
fold change ([5]; stronger effect = lower value): 0.944 (inactive)
fold change [5, 8]: 0.77
cell count [5, 9]: 10400
cell count [5, 10]: 11000
outcome [6]: inactive
z-score [7]: 0.4 (inactive)

CP(=O)(O)C1=CCNCC1
period change [1]: 0.005 h (inactive)
inhibition [2]: -5% (inactive)
fluorescence ratio (interference) [3]: 1 (inactive)
remaining activity [4]: 95.4% (inactive)
fold change ([5]; stronger effect = lower value): 0.981 (inactive)
fold change [5, 8]: 1.49
cell count [5, 9]: 9760
cell count [5, 10]: 9940
outcome [6]: inactive
z-score [7]: 0.2 (inactive)

CCCN(CCC)[C@H]1CCc2c(F)ccc(O)c2C1
period change [1]: -0.075 h (inactive)
inhibition [2]: -4% (inactive)
fluorescence ratio (interference) [3]: 1 (inactive)
remaining activity [4]: 115% (inactive)
fold change ([5]; stronger effect = lower value): 1.05 (inactive)
fold change [5, 8]: 1.11
cell count [5, 9]: 10100
cell count [5, 10]: 9610
outcome [6]: inactive
z-score [7]: -0.33 (inactive)

O=C(O)[C@@H]1CCN1
period change [1]: 0.09 h (inactive)
inhibition [2]: -5% (inactive)
fluorescence ratio (interference) [3]: 0.9 (inactive)
remaining activity [4]: 122% (inactive)
fold change ([5]; stronger effect = lower value): 1.03 (inactive)
fold change [5, 8]: 1.27
cell count [5, 9]: 10700
cell count [5, 10]: 10400
outcome [6]: inactive
z-score [7]: 0.2 (inactive)

NC(=O)CI
period change [1]: -0.03 h (inactive)
inhibition [2]: -1% (inactive)
fluorescence ratio (interference) [3]: 1.1 (inactive)
remaining activity [4]: 124% (inactive)
fold change ([5]; stronger effect = lower value): 1.11 (inactive)
fold change [5, 8]: 1.73
cell count [5, 9]: 3640
cell count [5, 10]: 3270
outcome [6]: inactive
z-score [7]: -1 (inactive)

CN1CCc2cc(O)cc3c2[C@H]1Cc1ccc(O)c(O)c1-3
period change [1]: 0.03 h (inactive)
inhibition [2]: -2% (inactive)
fluorescence ratio (interference) [3]: 1 (inactive)
remaining activity [4]: 101% (inactive)
fold change ([5]; stronger effect = lower value): 1.01 (inactive)
fold change [5, 8]: 1.15
cell count [5, 9]: 9530
cell count [5, 10]: 9390
outcome [6]: inactive
z-score [7]: -1.03 (inactive)

Clc1cnc(Oc2ccc(Oc3ncc(Cl)cc3Cl)cc2)c(Cl)c1
period change [1]: 0 h (inactive)
inhibition [2]: -3% (inactive)
fluorescence ratio (interference) [3]: 1 (inactive)
remaining activity [4]: 94.8% (inactive)
fold change ([5]; stronger effect = lower value): 0.984 (inactive)
fold change [5, 8]: 1.88
cell count [5, 9]: 9890
cell count [5, 10]: 10000
outcome [6]: inactive
z-score [7]: 1.21 (inactive)

NCC(CP(=O)(O)O)c1ccc(Cl)cc1 (stereo not given)
period change [1]: 0.02 h (inactive)
inhibition [2]: -1% (inactive)
fluorescence ratio (interference) [3]: 1 (inactive)
remaining activity [4]: 107% (inactive)
fold change ([5]; stronger effect = lower value): 1 (inactive)
fold change [5, 8]: 1.21
cell count [5, 9]: 9470
cell count [5, 10]: 9430
outcome [6]: inactive
z-score [7]: 0.615 (inactive)

COc1ccc2c(c1O)-c1cccc3c1[C@@H](C2)N(C)CC3
period change [1]: -0.1 h (inactive)
inhibition [2]: -4% (inactive)
fluorescence ratio (interference) [3]: 1 (inactive)
remaining activity [4]: 102% (inactive)
fold change ([5]; stronger effect = lower value): 0.958 (inactive)
fold change [5, 8]: 1.07
cell count [5, 9]: 7690
cell count [5, 10]: 8030
outcome [6]: inactive
z-score [7]: -0.76 (inactive)

CC(N)[C@H](O)c1ccc(O)c(O)c1 (stereo not given in full)
period change [1]: -0.05 h (inactive)
inhibition [2]: 0% (inactive)
fluorescence ratio (interference) [3]: 1 (inactive)
remaining activity [4]: 122% (inactive)
fold change ([5]; stronger effect = lower value): 0.943 (inactive)
fold change [5, 8]: 1.34
cell count [5, 9]: 10200
cell count [5, 10]: 10800
outcome [6]: inactive
z-score [7]: -0.925 (inactive)

CO[C@H]1CC=C2CCN3CCC4=C(CC(=O)OC4)[C@]23C1
period change [1]: 0.065 h (inactive)
inhibition [2]: -3% (inactive)
fluorescence ratio (interference) [3]: 1 (inactive)
remaining activity [4]: 103% (inactive)
fold change ([5]; stronger effect = lower value, cell number ratio, induced over uninduced): 0.939 (inactive)
fold change [5, 8]: 1.26
cell count [5, 9]: 9420
cell count [5, 10]: 10000
outcome [6]: inactive
z-score [7]: 0.375 (inactive)

CCCC[N+]1(C)C2CC(OC(=O)[C@H](CO)c3ccccc3)CC1C1OC12 (stereo not given in full)
period change [1]: -0.065 h (inactive)
inhibition [2]: -1% (inactive)
fluorescence ratio (interference) [3]: 1 (inactive)
remaining activity [4]: 117% (inactive)
fold change ([5]; stronger effect = lower value): 0.937 (inactive)
fold change [5, 8]: 1.39
cell count [5, 9]: 9870
cell count [5, 10]: 10500
outcome [6]: inactive
z-score [7]: 0.72 (inactive)

Clc1ccc(N2CC3CCC(C2)N3)nn1
period change [1]: -0.11 h (inactive)
inhibition [2]: -5% (inactive)
fluorescence ratio (interference) [3]: 1 (inactive)
remaining activity [4]: 90.4% (inactive)
fold change ([5]; stronger effect = lower value): 1 (inactive)
fold change [5, 8]: 1.13
cell count [5, 9]: 10400
cell count [5, 10]: 10400
outcome [6]: inactive
z-score [7]: -0.28 (inactive)

CCCN1CCC[C@@H](c2cccc(O)c2)C1
period change [1]: 0.11 h (inactive)
inhibition [2]: -3% (inactive)
fluorescence ratio (interference) [3]: 1 (inactive)
remaining activity [4]: 106% (inactive)
fold change ([5]; stronger effect = lower value): 0.956 (inactive)
fold change [5, 8]: 0.986
cell count [5, 9]: 9850
cell count [5, 10]: 10300
outcome [6]: inactive
z-score [7]: 0.185 (inactive)

C[C@H](N)CN1CCc2ccc(Br)cc21
period change [1]: 0.205 h (inactive)
inhibition [2]: -3% (inactive)
fluorescence ratio (interference) [3]: 1 (inactive)
remaining activity [4]: 115% (inactive)
fold change ([5]; stronger effect = lower value): 1.19 (inactive)
fold change [5, 8]: 0.954
cell count [5, 9]: 9010
cell count [5, 10]: 7600
outcome [6]: inactive
z-score [7]: -0.65 (inactive)

O=[N+]([O-])c1ccc2nc(N3CCNCC3)ccc2c1
period change [1]: -0.09 h (inactive)
inhibition [2]: -1% (inactive)
fluorescence ratio (interference) [3]: 1 (inactive)
remaining activity [4]: 117% (inactive)
fold change ([5]; stronger effect = lower value): 1.07 (inactive)
fold change [5, 8]: 1.56
cell count [5, 9]: 8660
cell count [5, 10]: 8090
outcome [6]: inactive
z-score [7]: -1.12 (inactive)

CNCCc1ccc(O)c(O)c1
period change [1]: 0 h (inactive)
inhibition [2]: -2% (inactive)
fluorescence ratio (interference) [3]: 1 (inactive)
remaining activity [4]: 115% (inactive)
fold change ([5]; stronger effect = lower value): 1.01 (inactive)
fold change [5, 8]: 1.35
cell count [5, 9]: 9960
cell count [5, 10]: 9850
outcome [6]: inactive
z-score [7]: -0.945 (inactive)

NNC(=O)c1ccc(O)cc1
period change [1]: 0.115 h (inactive)
inhibition [2]: 1% (inactive)
fluorescence ratio (interference) [3]: 1.1 (inactive)
remaining activity [4]: 109% (inactive)
fold change ([5]; stronger effect = lower value): 0.976 (inactive)
fold change [5, 8]: 1.57
cell count [5, 9]: 9790
cell count [5, 10]: 10000
outcome [6]: inactive
z-score [7]: 0.275 (inactive)
